Compound activity (PubChem)
CYP2C9 inhib: blocks human cytochrome P450 2C9; P11712; CYP2C9 Supersomes, luciferin-H conversion, luminescence; inhibition, % at 5 µM; 96,000 tested, 20% active; AID 777;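 active = blocking of liver enzyme CYP2C9 beyond about 50% at 5 µM, limit read from the data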
Target sequence (P11712 whole entry, looked up): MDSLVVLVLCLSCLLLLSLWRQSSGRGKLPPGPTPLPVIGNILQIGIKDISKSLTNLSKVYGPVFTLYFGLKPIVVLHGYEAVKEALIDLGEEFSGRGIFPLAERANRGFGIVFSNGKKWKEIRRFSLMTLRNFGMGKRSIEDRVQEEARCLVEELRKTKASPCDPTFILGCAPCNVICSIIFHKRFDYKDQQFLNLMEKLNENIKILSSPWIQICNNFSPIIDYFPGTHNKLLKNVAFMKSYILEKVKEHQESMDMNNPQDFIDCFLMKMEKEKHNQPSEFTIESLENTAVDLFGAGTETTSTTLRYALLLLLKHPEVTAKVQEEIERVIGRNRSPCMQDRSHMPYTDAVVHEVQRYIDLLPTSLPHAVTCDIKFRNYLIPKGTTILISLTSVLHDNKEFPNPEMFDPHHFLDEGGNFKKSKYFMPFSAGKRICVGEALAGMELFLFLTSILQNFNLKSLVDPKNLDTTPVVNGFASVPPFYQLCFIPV
CYP2C9 act: increases human cytochrome P450 2C9 activity; P11712; recombinant CYP2C9, luciferin-H conversion, luminescence; stronger effect = higher value; factor 1 = untreated enzyme, 0 = blocked; activation factor at 5 µM; 96,000 tested, 1.4% active;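 active = activation factor of 2 or more for CYP2C9 at a 5 µM dose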;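 also: 0 = sulfaphenazole-blocked wells and 1 = vehicle-only wells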
sEH activator: soluble epoxide hydrolase (human) activation; purified human sEH enzymatic activity, activator screen; activation, % at 2 µM; 91,000 tested, 0.04% active; in the data active = activation above about 37%
CYP2C19 activ: activators of human cytochrome P450 2C19; P33261; activation factor at 5 µM; recombinant CYP2C19, luciferin-H EGE luminescence; stronger effect = higher value; 0 = fully inhibited enzyme, 1 = untreated enzyme; AID 1025; 96,000 tested, under 10 active;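 active = activation factor of at least 2 at 5 µM in the primary screen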;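 also: 0 = wells with 2.5 mM tranylcypromine and 1 = vehicle-only wells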
CYP2C19 inh: blocks human cytochrome P450 2C19 | inhibition, % at 5 µM | 96,000 tested, 21% active | CYP2C19 Supersomes, luciferin-H EGE luminescence, 30 min | P33261 | AID 778;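 active = CYP2C19 inhibition above a set limit at 5 µM in the primary screen, cut at about 50% in these data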;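 also: plate controls were negative control wells for no effect and 2.5 mM tranylcypromine positive control for full effect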
sEH inh: inhibitors of human soluble epoxide hydrolase. P34913. recombinant human sEH enzymatic activity assay. inhibition, % at 2 µM. 91,000 tested, 0.34% active; in the data active = inhibition above about 80%
* = called active by the depositor; nt = no result given. Most compounds without a hit are left out; they make up all but 27% or so of the library.

SMILES	CYP2C9 inhib	CYP2C9 act	sEH activator	CYP2C19 activ	CYP2C19 inh	sEH inh
COC(=O)c1ccc(C(=O)OC)c(NS(=O)(=O)c2ccc(NC(C)=O)cc2)c1	90*	0.1	nt	0.4	62*	nt
CCCC(=O)c1cc(F)c(N2CCN(C(=O)OCC)CC2)cc1C	2	1	2	0.9	14	-1
O=S(=O)(Nc1ccc(S(=O)(=O)Nc2ccccc2)cc1)c1ccccc1	89*	0.1	6	0.7	28	-5
CCn1cc(Br)c(C(=O)Nc2ccc(OC)cc2)n1	20	0.8	4	0.3	74*	2
Clc1ccccc1CSc1nc2ccncc2[nH]1	32	0.7	1	0	99*	-3
N#Cc1c(Sc2ncc(C(F)(F)F)cc2Cl)nsc1C/C=N\OCc1ccccc1Br	-9	1.1	7	0.9	10	-10
Cc1ccc(-n2nnc3c(=O)n(CC(=O)NCC4CCCO4)cnc32)cc1 (centres undefined)	-26	1.3	-9	1.1	-10	10
Nc1ccc(C23CC4CC(CC(CO)(C4)C2)C3)cc1	20	0.8	-11	0.3	71*	11
O=C(Nc1ccc(S(=O)(=O)N2CCCCC2)cc1)c1ccncc1	98*	0	-34	0	99*	34
O=C(CSc1nc2ccccc2s1)N1CCN(C(=O)c2ccco2)CC1	27	0.7	-1	0.9	14	0
COc1ccc(OC)c(NC(=S)N2CCN(C/C=C/c3ccccc3)CC2)c1	1	1	16	0.9	6	-14
Cc1cc(C)n(Cc2ccc(NC(=O)c3ccc(COc4ccccc4Br)cc3)cc2)n1	77*	0.2	-39	0.7	31	39
COc1cccc(NS(=O)(=O)c2ccc(S(=O)(=O)N3CCOCC3)cc2)c1	67*	0.3	-4	0.1	93*	3
ONC(=Nc1ccccc1)C(=Nc1ccccc1)NO	-2	1	nt	0.7	26	nt
CCCCCCCn1c(=N)n(CC(=O)c2ccco2)c2ccccc21	4	1	-7	0.9	7	5
O=C(Nc1nnc(-c2ccccc2)o1)Nc1ccccc1Cl	34	0.7	nt	0.4	56*	nt
CC(CC1C(C#N)=C(N)SC(N)=C1C#N)c1ccccc1 (centres undefined)	98*	0	16	0.1	92*	-16
COc1ccc(CN2CCN(S(=O)(=O)c3ccccc3)CC2)c(OC)c1	60*	0.4	1	0.5	52*	0
O=C(CN1CCN(c2ccccc2)CC1)N1CCN(c2ccccc2)CC1	38	0.6	2	0.7	26	-2
COC(=O)CN(c1ccccc1)S(=O)(=O)c1ccc(F)cc1	nt	nt	0	nt	nt	1
CC1=NN(C(=O)Cc2ccc([N+](=O)[O-])cc2)C(O)(c2ccccc2)C1 (centres undefined)	33	0.7	18	0.4	59*	-19
O=C(NCc1n[nH]c(=S)n1-c1ccc(F)cc1)c1ccc(S(=O)(=O)N2CCCC2)cc1	3	1	-29	1	3	28
Nc1ccc2c(c1)N1CCN=C1S2	4	1	nt	1	1	nt
Cn1nc(-c2ccc(Cl)cc2)c2cc(C(=O)N3CCOCC3)sc21	17	0.8	1	0.7	34	-2
COC(=O)c1cc(Br)c(=O)n(Cc2ccco2)c1	25	0.8	nt	0.8	23	nt
SMILES	CYP2C9 inhib	CYP2C9 act	sEH activator	CYP2C19 activ	CYP2C19 inh	sEH inh
Cc1ccc2[nH]c3c(N4CCN(Cc5ccc6c(c5)OCO6)CC4)ncnc3c2c1	88*	0.1	nt	0.5	50*	nt
O=C(NC1CCCc2ccccc21)C1CCN(C(=O)c2sccc2-n2cccc2)CC1 (centres undefined)	39	0.6	nt	0.8	15	nt
Cc1ccc(NC(=O)N/C=C/c2ccco2)cc1C	25	0.7	-25	0.8	24	26
CC(=O)C1=C(O)C(=O)N(CC(=O)O)C1c1ccccc1Cl (centres undefined)	1	1	-4	1	-5	6
CCCc1cc(NCC2CCCO2)n2c(nc3ccccc32)c1C#N (centres undefined)	60*	0.4	-20	1	2	19
COc1ccc(S(=O)(=O)N2CCN(c3cccc(C)c3C)CC2)cc1	88*	0.1	-8	0	97*	8
CCc1ccccc1NC(=O)Cn1nnc(-c2cccnc2)n1	15	0.9	-12	0	96*	13
OC(COc1c(Br)cc(Br)cc1Br)CN1CCOCC1 (centres undefined)	-4	1	-2	0.1	92*	3
CCOC(=O)C1CN(S(=O)(=O)c2ccc(C)cc2)CCN1S(=O)(=O)c1ccc(C)cc1 (centres undefined)	78*	0.2	10	0	96*	-12
COc1ccc(C(=O)N2c3ccccc3CC2C)cc1OC (centres undefined)	28	0.7	5	0.3	66*	-5
COc1cccc(NC(=O)CN(c2cccc(F)c2)S(C)(=O)=O)c1	30	0.7	-4	0.7	26	7
Cc1ccc(-c2nn(C)c(=O)c3ccccc23)cc1S(=O)(=O)N1CCCC1	63*	0.4	-9	0.5	51*	8
Cc1cc(C)nc(SCc2nc(N)nc(-c3ccccc3O)n2)n1	36	0.6	3	0.1	85*	0
CCOC(=O)N1CCN(C(=O)CSCC(=O)Nc2nc(-c3ccc(OC)cc3)cs2)CC1	83*	0.2	-2	0.2	84*	-1
Cc1sc(NC(=O)c2cccc([N+](=O)[O-])c2)c(C(N)=O)c1-c1ccc(C(C)(C)C)cc1	44	0.6	5	1.1	-6	-3
COc1cccc(C2=NO[C@@H]3C(=O)N(Cc4ccccc4)C(=O)[C@H]23)c1OC	88*	0.1	12	0	97*	-10
COc1cc(C(c2c(C)[nH][nH]c2=O)c2c(C)[nH][nH]c2=O)ccc1OS(=O)(=O)c1ccc(C)cc1	66*	0.3	-11	0.2	85*	12
CCC1(C(=O)OC)NC(c2ccccc2OC)C2C(=O)N(C)C(=O)C21 (centres undefined)	-23	1.2	-5	1.2	-22	3
CCC(=O)Nc1ccccc1C(=O)OCC(=O)Nc1ccc(S(N)(=O)=O)cc1	33	0.7	-50	1	-5	50
Cc1nn(CC(C)C)c(=S)[nH]c1=O	36	0.6	nt	0.9	11	nt
CCOC(=O)Nc1ccc2ncn(C)c(=O)c2c1	6	0.9	1	1	2	-2
OCCNc1nc(SCc2ccccc2)nc2sc3c(c12)CCC3	68*	0.3	13	0.5	47	-11
COc1ccc(-c2nc(CSCC(=O)NC3CCCc4ccccc43)c(C)o2)cc1 (centres undefined)	58*	0.4	0	0.4	63*	0
